# KCNQ2 pot: KCNQ2 (rat) channel potentiation | O88943 | CHO-K1 KCNQ2, FluxOR thallium flux fluorescence; stronger effect = higher value | B-score at 10 µM | hit rate 0.54% among 310,000 | AID 2239;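 active = fluorescence ratio B-score at least 3 SD of library B-scores, with initial fluorescence B-score within 3 of them, cut at about 5.3 in these data; same plate scores as AID 2156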;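 note: B-score of peak minus minimum over baseline fluorescence ratio after K+ and Tl+ stimulus; positive B-score means potentiation of KCNQ2 with more thallium influx and brighter signal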
# KCNQ2 inh: KCNQ2 (rat) channel inhibition | O88943 | CHO-K1 KCNQ2, FluxOR thallium flux, 20 min; stronger effect = lower value | B-score at 10 µM | hit rate 1.1% among 310,000 | AID 2156;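 active = fluorescence ratio B-score at most minus 3 library SDs, with starting brightness B-score within 2 library SDs, cut at about -5.5 in these data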
# A number is an active result; – = inactive; · = no result given. Sampled rows, rich in hits. Any-hit rate of the full collection: about 1.6%.
SMILES,KCNQ2 pot,KCNQ2 inh
CC(C)(C)N(Cc1ccccc1)C(=O)COC(=O)CSc1ccc([N+](=O)[O-])cc1,·,–
O=C(c1ccc2ccccc2c1)N1CCN(c2ccccc2)CC1,–,-5.58
O=C(Cc1ccccc1)Nc1nc(-c2cccc([N+](=O)[O-])c2)cs1,–,–
Cc1cc(C)c(-c2cc(NC(=O)CSc3n[nH]c(N)n3)n(-c3ccccc3)n2)cc1C,–,-6.9
CC1CCc2c(sc(NC(=O)c3cccs3)c2C(=O)O)C1 (stereo not drawn),–,–
O=C1c2ccccc2C(=O)N1CC1c2ccccc2CCN1C(=O)CN1CCOCC1 (stereo not drawn),·,–
CCN1CCN(Cc2ccc(NC(=O)c3ccc(C)c(NC(=O)C(=O)c4c[nH]c5ccccc45)c3)cc2C(F)(F)F)CC1,–,-7.8
CN(C)CCN(C(=O)c1ccc2c(c1)OCCO2)c1nc2cc3c(cc2s1)OCO3,·,–
C=C[C@]1(C)C=C2CCC3[C@](C)(CCC[C@@]3(C)C(=O)O)C2CC1 (stereo partly drawn),·,–
COc1cccc(/C=N/NC(=O)c2ccc([N+](=O)[O-])cc2Cl)c1O,7.7,–
Cc1ccc(OCC(=O)Nc2ccccc2C(=O)N2CCCC2)cc1,–,–
Cc1cccc(-c2nc(CN3CCCC(C(=O)NC4CCCCC4)C3)c(C)o2)c1 (stereo not drawn),·,–
Cc1nnc(SCC(=O)NCc2ccccc2Cl)[nH]c1=O,·,–
COc1cccc(OCc2cc(C(=O)N3CCNC(=O)C3Cc3ccccc3)no2)c1 (stereo not drawn),·,–
Cc1ccc(S(=O)(=O)N(CCCO)CC(O)CON=C2c3ccccc3-c3ccccc32)cc1 (stereo not drawn),–,–
CCOc1ccc2nc(COC(=O)c3cccc([N+](=O)[O-])c3)c(C(C)=O)[n+]([O-])c2c1,·,–
CCOc1ccc2[nH]c(=O)c(CN(Cc3cccs3)C(CC)c3nnnn3C(C)(C)CC)cc2c1 (stereo not drawn),·,–
O=C(CCc1nnc(CCC2CCCCC2)o1)NCc1ccon1,·,–
N=C1SCC(=O)N1c1ncc(Cc2ccc(F)cc2)s1,6.87,–
Cc1ccc(C2OC(=O)C=C2c2ccccc2)cc1 (stereo not drawn),·,–
CC1(C)C2CCC1(C)C(OC(=O)CC(=O)O)C2 (stereo not drawn),–,-8.2
CN(C)C(=O)CSc1nnc(Cc2ccccc2)n1Cc1ccco1,–,–
Cc1nn(C(C)C(=O)N2CCN(c3ccccn3)CC2)c(=O)c2cc3occc3n12 (stereo not drawn),–,–
COc1ccccc1CNC(=O)CN(Cc1ccc(Cl)cc1)S(C)(=O)=O,–,-5.9
COc1ccccc1NC(=O)c1cc([N+](=O)[O-])ccc1N1CCOCC1,–,–
SMILES,KCNQ2 pot,KCNQ2 inh
Cc1ccccc1CN(CC(=O)Nc1cccc([N+](=O)[O-])c1)S(=O)(=O)c1ccc(Cl)cc1,–,-6.6
CC12CCC(c3c(C(=O)Nc4nccs4)nn(-c4ccccc4)c31)C2(C)C (stereo not drawn),–,-8.3
O=C(c1cccc(-c2nnc(-c3ccccc3)o2)c1)N1CCCCC1,–,–
COCCNC(=O)COC(=O)c1ccc(OCC(=O)Nc2ccccc2OC)c(OC)c1,–,–
Cc1ccc(CN(Cc2ccccn2)C(=O)Nc2ccc(C)c(C)c2)cc1,–,-6.8
Cc1sc2nc(SCc3nc(-c4ccccc4)no3)n(-c3ccccc3)c(=O)c2c1C,–,-9
CCC(C)n1c(NC(=O)c2ccccc2)c(C#N)c2nc3ccccc3nc21 (stereo not drawn),·,–
Cc1ccc(N(C)S(=O)(=O)c2ccc(-c3cc(C)no3)s2)cc1,–,-6.52
CC1CCCCC12NC(=O)N(CC(=O)NC1CCCc3ccccc31)C2=O (stereo not drawn),·,–
CC1Cc2cc(/C(O)=C3/C(=O)C(=O)N(CCCN4CCOCC4)C3c3ccc(C(C)C)cc3)ccc2O1 (stereo not drawn),·,–
Cc1cccc(N2CCN(C(=O)c3ccc4c(c3)NC(=O)C(CSCc3cccc(F)c3)N4)CC2C)c1 (stereo not drawn),·,–
O=C(c1ccc([N+](=O)[O-])cc1)N1CCN(c2cccc3[nH]ccc23)CC1,·,–
O=C(NC(CC(=O)N1CCCC(C(F)(F)F)C1)c1ccccc1)c1ccccc1Cl (stereo not drawn),·,–
CN(C(=O)COC(=O)COc1ccc(Cl)cc1)C1CCCCC1,·,–
CCc1ccc(N(C(=O)c2snc(C(N)=O)c2N)C(C(=O)NCCC(C)C)c2c[nH]c3ccccc23)cc1 (stereo not drawn),·,–
COc1ccc(OCCSc2nnc(-c3ccc(OC)cc3)n2N)cc1,·,–
O=C(OCc1ccc(C(=O)c2ccccc2)cc1)c1cccc(-c2nnc(-c3ccccc3)o2)c1,·,–
CC(C)Oc1ccc(C(CCNCc2ccc(O)cc2)c2ccccc2)cc1 (stereo not drawn),·,–
CCOc1ccc2[nH]c(=O)c(C(c3nnnn3Cc3ccco3)N3CCCC(C)C3)cc2c1 (stereo not drawn),–,-6.5
CC(C)N(C(=O)CSc1nc(Cc2ccccc2)nc2ccccc12)C(C)C,–,-6.3
CC(Oc1ccc(Cl)cc1Cl)C(=O)NC(=S)N1CCc2ccccc21 (stereo not drawn),9.3,–
CCOc1cccc(NC(=O)C2CC(=O)N(C)C(=Nc3ccccc3)S2)c1 (stereo not drawn),–,–
O=C(Nc1ccccc1)Nc1cccc(C(F)(F)F)c1,·,–
COCC1CCN(C(=O)c2cc(COc3cc(C)c(Cl)c(C)c3)on2)C1 (stereo not drawn),–,–
CCCC1(C(=O)OC)NC(c2ccc(OC)c(OC)c2)C2C(=O)N(c3cccc(C(C)=O)c3)C(=O)C21 (stereo not drawn),·,–
SMILES,KCNQ2 pot,KCNQ2 inh
O=C(/C=C/c1ccccc1)c1cc(Br)ccc(=O)c1O,–,–
Cc1ccc(S(=O)(=O)N2CCOCC2)cc1C(=O)NC1CCSc2ccccc21 (stereo not drawn),·,–
COc1ccccc1-c1noc2ncnc(Nc3ccc4c(c3)OCO4)c12,–,–
C[C@]1(C(=O)NCc2cc(F)cc(C(F)(F)F)c2)C=C[C@@H](Cc2ccccc2)N1C(=O)c1ccccc1,–,-7.2
O=C(Cc1ccc(Cl)cc1)Nc1ccccc1Sc1ccccc1,7.8,–
O=C(Nc1cccc(C(F)(F)F)c1)Oc1ccc(Cl)c2cccnc12,5.7,–
O=S(=O)(c1ccc2nc(N3CCN(c4ccc(F)cc4)CC3)ccc2c1)N1CCCCC1,–,–
O=[N+]([O-])c1ccc(N2CCC(=NOCc3ccc(Cl)cc3)CC2)cc1,–,-5.7
COc1cccc(-c2nn(-c3ccc(C)cc3)cc2C(=O)NCC(c2cccs2)N2CCOCC2)c1 (stereo not drawn),–,-6.9
O=C(NC1CCCCC1)C(c1cccs1)N(C(=O)Cc1c[nH]c2ccccc12)c1ccc(F)cc1 (stereo not drawn),–,-6.8
Cc1ccccc1Nc1ccc([N+](=O)[O-])cn1,–,–
COc1ccc(S(=O)(=O)NCCSCc2ccco2)cc1C,·,–
CC(Oc1ccccc1F)C(=O)NNC(=O)CCNC(=O)c1ccccc1Cl (stereo not drawn),–,–
O=C(/C=C/c1ccc([N+](=O)[O-])cc1)c1cccs1,·,–
CCOC(=O)N1CCN(Cc2c(O)ccc3ccccc23)CC1,·,–
O=C(Cc1ccccc1)Nn1c(-c2ccccc2F)nc2ccccc2c1=O,9.4,–
COc1ccccc1N1CCN(C(=O)C(Sc2ccccc2)c2ccccc2)CC1 (stereo not drawn),–,-5.7
CCCC1(c2ccccc2)NC(=O)N(CC(=O)Nc2ccccc2C(F)(F)F)C1=O (stereo not drawn),·,–
COc1ccc(Cl)cc1NC(=O)CSc1nncn1-c1cccnc1,·,–
Cc1ccc(CN2C3CCCC2CC(NC(=O)c2ccc(C)cc2)C3)cc1 (stereo not drawn),–,–
C/C(=N\NC(=O)c1cccc2ccccc12)c1ccccn1,·,–
CCOc1ccc2nc(/N=C/c3c(C)[nH]n(-c4ccc(C)cc4)c3=O)sc2c1,16.7,–
Cc1csc(N2CCCC2c2nc3cc(Cl)c(N4CCCCC4)cc3n2CCOCCO)n1 (stereo not drawn),–,–
CC(C)c1nc(SCC(=O)N2CCN(c3ccccc3)CC2)c2c(=O)n(C)c(=O)n(C)c2n1,6.2,–
COc1cc(O)cc2c1[C@@H]1Oc3c(ccc(O)c3CC=C(C)C)[C@@H]1CO2,–,-6.5
